Assay results from PubChem BioAssay AID1159580 (chemical genetic matrix, 2015).
Among all 5,500 compounds or so, about 2,000 (36%) were called active. Inconclusive results (about 18%) are left out. Some of the results follow. A number with no mark means an inactive call. Rule as the data show it: active = normalized growth mostly below about 0.91 (no sharp cut-off); inconclusive = no clear call, values can overlap the other calls; inactive = mostly above about 0.92.

Assay: chemical genetic growth profiling, strain panel (AID 1159580);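 also: tested at 20 µM; growth read once vehicle control cultures reached saturation at 30 °C; 1 = growth at the plate median or of vehicle wells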
Conditions: S. cerevisiae deletion strains, growth OD
[1] = locus YGR078C, strain PAC10, stronger effect = lower value
[2] = locus YJR075W, strain HOC1, stronger effect = lower value
[3] = locus YMR263W, strain SAP30, stronger effect = lower value
[4] = locus YMR307W, strain GAS1, stronger effect = lower value
[5] = locus YNL153C, strain GIM3, stronger effect = lower value
[6] = locus YNL322C, strain KRE1, stronger effect = lower value
[7] = locus YPL055C, strain LGE1, stronger effect = lower value
[8] = locus YPL241C, strain CIN2, stronger effect = lower value

Compound: CNCCNS(=O)(=O)c1cccc2cnccc12
- normalized growth (locus YAL040C, strain CLN3, stronger effect = lower value): 1
- normalized growth (locus YCL061C, strain MRC1 (second series), stronger effect = lower value): 1
- normalized growth (locus YDR363W, strain ESC2, stronger effect = lower value): 1.03
- normalized growth (locus YER002W, strain NOP16, stronger effect = lower value): 1
- normalized growth [1]: 1.02
- normalized growth [2]: 1.01
- normalized growth [3]: 0.998
- normalized growth [4]: 1
- normalized growth [5]: 1.01
- normalized growth (locus YNL175C, strain NOP13, stronger effect = lower value): 1.01
- normalized growth (locus YNL197C, strain WHI3, stronger effect = lower value): 1.04
- normalized growth (locus YNL224C, strain SQS1, stronger effect = lower value): 1
- normalized growth [6]: 1.02
- normalized growth (locus YOR083W, strain WHI5 (second series), stronger effect = lower value): 1
- normalized growth [7]: 1.01
- normalized growth [8]: 0.999

Compound: CCOC(=O)c1csc(N/N=C2/CCCc3ccccc32)n1
- normalized growth (locus YBR229C, strain ROT2, stronger effect = lower value): 0.887 (active)
- normalized growth (locus YDL101C, strain DUN1, stronger effect = lower value): 0.862 (active)
- normalized growth (locus YDL134C, strain PPH21, stronger effect = lower value): 0.458 (active)
- normalized growth (locus YDR150W, strain NUM1, stronger effect = lower value): 0.897
- normalized growth (locus YEL061C, strain CIN8, stronger effect = lower value): 0.821 (active)
- normalized growth [1]: 0.899 (active)
- normalized growth (locus YGR229C, strain SMI1, stronger effect = lower value): 0.986
- normalized growth (locus YHR030C, strain SLT2, stronger effect = lower value): 0.232 (active)
- normalized growth (locus YHR087W, strain rtc3, stronger effect = lower value): 0.899 (active)
- normalized growth (locus YJR043C, strain POL32, stronger effect = lower value): 0.965
- normalized growth [2]: 0.867 (active)
- normalized growth (locus YLR039C, strain RIC1, stronger effect = lower value): 0.701 (active)
- normalized growth (locus YLR058C, strain SHM2 (second series), stronger effect = lower value): 0.976
- normalized growth (locus YLR085C, strain ARP6, stronger effect = lower value): 0.573 (active)
- normalized growth (locus YLR262C, strain YPT6, stronger effect = lower value): 0.868
- normalized growth (locus YML094W, strain GIM5, stronger effect = lower value): 0.749 (active)
- normalized growth (locus YMR219W, strain ESC1, stronger effect = lower value): 0.92 (active)
- normalized growth [3]: 0.88 (active)
- normalized growth [4]: 0.631 (active)
- normalized growth (locus YNL128W, strain TEP1, stronger effect = lower value): 0.971
- normalized growth [5]: 0.915 (active)
- normalized growth (locus YNL298W, strain CLA4 (second series), stronger effect = lower value): 0.732 (active)
- normalized growth [6]: 1
- normalized growth (locus YNR030W, strain Alg12, stronger effect = lower value): 0.779 (active)
- normalized growth (locus YOL006C, strain TOP1, stronger effect = lower value): 0.849
- normalized growth [7]: 0.692 (active)
- normalized growth [8]: 0.747 (active)
- normalized growth (locus YPR135W, strain CTF4, stronger effect = lower value): 0.629 (active)
